Our source for the activation values is PubChem BioAssay AID602248 (The Scripps Research Institute Molecular Screening Center, 2012).

The campaign covered roughly 360,000 compounds. About 1,700 (0.47%) were called active. What follows is part of a selection rich in actives, with near analogues and random picks from the rest. Values without a mark were called inactive. Rule as the data show it: active = activation above about 15%; inactive = the rest.

This assay can be described thus: counter-screen for M1 agonists: effect in parental CHO-K1 cells (AID 602248).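 Also: untransfected CHO-K1 host cells lacking M1 receptor as counterscreen.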 The conditions noted are these: Fluo-8 calcium fluorescence, at 3 µM, stronger effect = higher value, scaled to maximal ATP response, vehicle zero. On the technique in general: Counterscreens check selectivity or assay interference.
Regarding `Cc1ccc2c(=O)oc(N(C)C)nc2c1`, the activation was -0.31%.
Then `Cc1ccc(Cc2cncc(O)c2)cc1S(=O)(=O)O`, with 0.27%; and `Cc1cc(OCC(=O)NC2CCN(C)CC2)ccc1[N+](=O)[O-]`, with 23.7% (active).
With `COc1ccc(-c2[nH]ncc2CN(C)Cc2c(C)n[nH]c2C)c(OC)c1`, the activation was 1.07%.
In the case of `COc1cc(C(=O)OCc2cc(=O)n3ccsc3n2)ccc1OC(C)C`, the activation is 1.63%.
To `COc1ccc(C)cc1NC(=O)C(OC(=O)c1cccc(S(=O)(=O)N(C)c2ccccc2)c1)c1ccccc1` (stereo not drawn) belongs -0.35%; to `CCNC(=O)C1(C)CCN(C(=O)c2ccccc2)C1` (stereo not drawn), -0.33%.
For the molecule `Cc1ccc2oc(=O)ccc2c1`, the activation is 0.97%.
For `CCOC(=O)N(Cc1ccccc1)C1CC1`, the activation was 0.45%.
For `NC(=O)C1=C[C@@H](c2csc3ccccc23)C[C@@H](OCc2ccc(CO)cc2)O1`, the activation is 5.09%.
Then `CN(C)c1ccc(/C=N/NC(=O)c2ccc(Cn3cc(Br)cn3)o2)cc1`, with 0.99%; and `Nc1ccc2[nH]c(=S)sc2c1`, with 0.51%; and `Cc1cccc(C)c1NC(=S)N(Cc1cccnc1)Cc1ccccc1Cl`, with 19.6% (active).
On to `O=C(Oc1ccc2c(c1)CCC2)N1CCOCC1`, for which the activation was 1.59%.
For `O=C(NNC(=S)NCc1ccccc1)c1ccc(OC(F)F)cc1`, the activation was 15.8% (active).
For the molecule `CCOC(=O)[C@]12CCC=C1N(Cc1cccc3ccccc13)C(=O)[C@H](CC(=O)NCc1cccc(C(F)(F)F)c1)C2`, the activation is 0.16%.
For `CSc1nc(C)nc2c1c(=O)n(C)c(=O)n2C`, the activation is -0.23%.
Consider `N=c1n(Cc2ccc(Cl)cc2)c2ccccc2n1CC(O)c1ccco1` (stereo not drawn), for which the activation is 1.71%.
`COc1cc(OC)cc(C(=O)OCC(=O)Nc2sccc2C(N)=O)c1`: the activation was 9.07%.
To `O=C(NCCCN1CCN(c2ccc(F)cc2)CC1)Nc1ccc([N+](=O)[O-])cc1` belongs 15.1% (active); to `COc1ccc(-n2c(Cc3cccn3C)nnc2SCC(=O)Nc2cc(C)cc(C)c2)cc1`, -0.02%.
In the case of `CC(=O)OC1CCC2(C)C(=CCC3C4CC(=O)N(O)C(=O)C4(C)CCC32)C1` (stereo not drawn), the activation was 0.34%.
As for `CC1(c2ccc(Cl)cc2)NC(=O)N(CC(=O)c2ccc3c(c2)OCO3)C1=O` (stereo not drawn), the activation was 16.4% (active).
`CN(C)CCCCCN(C)Cc1cc2ccccc2o1`: the activation was 0%.
`COc1ccc(NC2CCCN(C(=O)c3ccncc3)C2)cc1` (stereo not drawn): the activation was 0.4%.
To `O=C(NCc1ccccc1)C1CCCN(S(=O)(=O)c2cccs2)C1` (stereo not drawn) belongs 0.58%; to `OC(CNCCc1ccc(Cl)cc1Cl)COc1ccccc1` (stereo not drawn), 16.2% (active).
For the molecule `Cc1cccc(C2c3[nH]c4ccccc4c3CCN2C(=O)c2cc(-c3cccn3C)n[nH]2)n1` (stereo not drawn), the activation is 0.16%.
